# Reference: ChEMBL document CHEMBL1157539, “Thousands of chemical starting points for antimalarial lead identification” (Nature, 2010)
# Tested on: HepG2
# Assay: GSK_TCMDC: Percent inhibition of human HepG2 cell line. Test compounds present at 10uM.
# Assay type: functional
row,SMILES,Inhibition [%]
1,Cc1nc(-c2cccc3c(NC(=O)Nc4ccc5nccc(N6CCN(C)CC6)c5c4)cccc23)no1.Cl,0
2,C=CCn1c(Sc2ccc(C#N)c([N+](=O)[O-])c2)nnc1-c1cccc(Cl)c1,41
3,CCN(CC)S(=O)(=O)c1ccc(Cl)c(C(=O)Nc2ccc3nc(C)sc3c2)c1,9
4,OC(CNc1ccnc(Nc2ccccc2)n1)c1ccc(C(F)(F)F)cc1 (stereo not given),3
5,Br.CC1(C)NC(N)=NC(=N)N1OCCSCCON1C(=N)N=C(N)NC1(C)C,34
6,COc1ccc2nccc([C@@H](O)CN3CCC(NC(=O)C(c4cc5ccccc5o4)N4CCN(c5ccc(F)cc5)CC4)CC3)c2c1 (stereo not given in full),15
7,CSc1nnc2n(Cc3ccccc3)c(=O)c3c(n12)-c1ccccc1CC31CCCCC1,0
8,NC1=NC(c2ccccc2)(c2ccccn2)C(=O)N1CCCc1ccccc1.O=C(O)C(F)(F)F (stereo not given),0
9,Cc1ccc(Nc2nc(C)cc(N3CCN(c4ccccc4)CC3)n2)cc1,4
10,O=C(Nc1ccc(Cl)cc1)c1cccc(CN2CCCN(Cc3cccc(O)c3)CC2)c1.O=C(O)C(F)(F)F,14
11,Cc1ccc(CN2CCCN(Cc3ccc(C(=O)Nc4ccc(Cl)cc4)cc3)CC2)s1.O=C(O)C(F)(F)F,53
12,CC(C)(C)NCc1cc(Nc2ccnc3cc(Cl)ccc23)ccc1F,21
13,COc1ccccc1Nc1nc(C)cc(NCc2ccc(-c3c(C)noc3C)cc2)n1,12
14,COc1cc(NC(=O)/C=C/c2cccc3cc[nH]c23)ccc1OCCN(C(C)C)C(C)C.Cl,11
15,Cc1cc(O)nc(NC(=N)NOCCCc2ccccc2)n1,0
16,CCCCN1C(=O)C2CC(=O)CC(C3CCCCC3)C2C1=O (stereo not given),0
17,CCN(CCCN1CCCCC1)c1cc(C)nc(Nc2ccc(C(C)C)cc2)n1.O=C(O)C(F)(F)F,34
18,Cc1c(Cn2ncc(N3CCC(N)CC3)c(Cl)c2=O)cccc1NC(=O)Nc1ccc(-c2ccccc2)cc1.O=C(O)C(F)(F)F,19
19,Cl.ON=C1CCc2cc(-c3[nH]c(-c4cccc(OCCNCc5ccc(F)cc5)c4)nc3-c3ccncc3)ccc21,76
20,Cl.O=C(Nc1cc(Cl)cc(Cl)c1)c1cnn(-c2ccc(F)cc2)c1C1CCNCC1,13

row,SMILES,Inhibition [%]
1,N#Cc1c(N)nc(SCC(=O)Nc2cc(C(F)(F)F)ccc2Cl)c(C#N)c1-c1cccs1,23
2,O=C(Cc1ccc[n+]([O-])c1)Nc1ccc(-c2cccc(-c3nc4cc(C(F)(F)F)ccc4[nH]3)c2)cc1,16
3,O=C(Nc1ccccc1Cl)N(Cc1cc(Cl)cc(Cl)c1)CC(O)COc1ccc(Cl)c(F)c1 (stereo not given),0
4,CC1SC(=S)NC1C(=O)O (stereo not given),3
5,Cc1csc2nc(-c3ccccn3)nc(Nc3ccc4ncsc4c3)c12.Cl,0
6,Cc1cccc2c1NC(=O)/C2=N/NC(=S)N(C)C,48
7,CCCCCCCNC(=O)NCC1CCCN(CCCCCNC(=O)/C=C/c2ccc(Cl)c(Cl)c2)C1 (stereo not given),98
8,COc1cc(NC2=NS(=O)(=O)c3cc(Cl)ccc3N2C)cc(OC)c1OC.O=C(O)C(F)(F)F,0
9,CC(C)COc1ccc(Cl)cc1Cc1ccc(-c2nc3ccc(C(F)(F)F)cc3[nH]2)o1,14
10,Cc1nnsc1C(=O)Nc1cccc(-c2cccc(-c3nc4cc(C(F)(F)F)ccc4[nH]3)c2)c1,70
11,CCN(CC)CC(O)Cc1c2ccc([N+](=O)[O-])cc2nc2cc(OC)c(OC)cc12 (stereo not given),41
12,O=C(O)C(F)(F)F.OC1CCCN(Cc2cccc(-c3ccc(-c4nc5cc(C(F)(F)F)ccc5[nH]4)cc3)c2)C1 (stereo not given),27
13,CCC(=Cc1cccc([N+](=O)[O-])c1)C(=O)NCC1CCN(c2nc3cc(OC)c(OC)cc3c(=N)[nH]2)CC1.Cl,25
14,Cl.N#Cc1cccc(-c2cccc(C(=O)NC3CCC(CCN4CCc5ccc(C#N)cc5CC4)CC3)c2)c1 (stereo not given),31
15,Cc1cccc2nc(-c3ccc(-c4ccc(NC(=O)Nc5ccsc5)cc4)cc3)[nH]c12,49
16,NC1CCN(Cc2ccc(-c3ccc(-c4nc5ccccc5[nH]4)s3)cc2)C1.O=C(O)C(F)(F)F (stereo not given),32
17,O=C(NCCCCN1CCC(c2ccc3c(c2OCC2CC2)CCCC3)CC1)c1ccc(NC(=O)c2ccc(Cl)cc2)cc1,23
18,CCCC(CNCc1cccc(OC(F)(F)C(F)F)c1)CNc1cc(=O)c2ccccc2[nH]1 (stereo not given),0
19,CN(C)CCNC(=O)c1cccc(-c2cnc3ccc(NCc4ccc(Cl)c(Cl)c4)nn23)c1,31
20,COc1ccc(NC(=O)C2c3ccccc3C(=O)N(C3CCCC3)C2c2cccs2)c(OC)c1 (stereo not given),3
